An excerpt weighted towards active compounds, which were near 2.3% of everything screened.
TDP43 rescue: qHTS of TDP-43 Inhibitors; Potency, µM (series often up to 46.1 µM), for inactives: at the highest dose growth rescue (activation), most hits filed as activators; 410,000 compounds, 1.8% hits; TDP-43 expressing yeast growth rescue, BacTiter-Glo, 24 h; AID 652104, 2013; note: % of control where 0% means no effect; nearly all actives have a fitted effect of over 50% in size
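Yeast cells expressing TDP-43 under galactose induction are exposed to compounds for 24 hr at 30 deg C. BacTiter-Glo luminescence measures growth, so protective compounds score as activators.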
aSyn yeast inh: qHTS of alpha-syn Inhibitors. Yeast expressing alpha-synuclein, growth rescue, BacTiter-Glo, 24 h. Potency, µM (series often up to 46.1 µM), for inactives: at the highest dose growth rescue (activation), most hits filed as activators. 370,000 compounds, 0.14% hits. AID 652106, 2013; note: % of control where 0% means no effect; nearly all actives have a fitted effect of over 65% in size
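Rescue of yeast growth: cells expressing toxic alpha-synuclein, induced in galactose at OD600 0.02, incubated with compound 24 h at 30 C. ATP luminescence quantified growth; inhibitors of toxicity appear as activators.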
uPA generation: qHTS for Inhibitors of Cell Surface uPA Generation. cell surface uPA generation assay, qHTS. Potency, µM (series often up to 38.3 µM), for inactives: at the top dose activity change, negative = inhibition, usual class: inhibitors. 330,000 compounds, 0.31% hits. AID 540303, 2011; active = well fitted inhibition curve with a large enough effect; inconclusive = small, poorly fitted or top-dose-only effect; inactive = no such curve, though single readings can be large or run the other way; tested in mouse RAW 264.7 cells; note: % is set by controls: 0 for no effect and ±100 for the full control effect; nearly all actives have a fitted effect of over 55% in size
Chronic BCR inh: qHTS Assay to Find Inhibitors of Chronic Active B-Cell Receptor Signaling | 340,000 compounds, 0.05% hits | ABC-DLBCL IkBa-CBG/CBR reporter, luminescence ratio, 4 h | Potency, µM (top dose mostly 46.1 µM), inactives show at the highest dose activity change, negative = inhibition, most hits filed as inhibitors; active = well fitted inhibition curve with a large enough effect in the signal ratio, with a control signal flat, not every such curve was filed as active; inconclusive = small, poorly fitted or top-dose-only effect, or effect the other way, or a change in a side signal; the % refers to the signal ratio;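 note: plate controls were basal doxycycline-induced cells for no effect and cells given 10 µM MG132 for full effect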
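Doxycycline induced both beetle luciferases in TMD8 lymphoma cells; IKK-driven degradation limits the IkappaBalpha-fused green signal, while red luminescence normalises for cell number and nonspecific effects. Compounds tested up to 46 uM, 4 hrs.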
FUS yeast rescue: qHTS for Suppressors of FUS Proteinopathy: Primary screen using FUS-linked yeast assay. 390,000 compounds, 0.24% hits. S. cerevisiae FUS-expressing, growth rescue, OD600, 24 h. Potency, µM (top dose mostly 76.6 µM), actives largely listed as activators;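 note: plate controls were DMSO vehicle for no effect and reference control for full effect; nearly all actives have a fitted effect of over 55% in size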
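Restored growth of FUS-toxic S. cerevisiae, read as 600 nm absorbance after 24 h at 30C in galactose medium (starting OD 0.005). Controls CP55940 and DMSO.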
Abeta yeast res: qHTS for compounds that reverse cellular toxicity of Amyloid beta (A-beta) peptide in yeast: Primary Screen. Potency, µM (doses to about 46.1 µM), hits mostly activators. AID 1347071, 2019. 410,000 compounds, 0.063% hits. yeast expressing A-beta42, growth rescue, OD600, 48 h; response scale: 0% DMSO, 100% iron-clioquinol control; note: nearly all actives have a fitted effect of over 55% in size
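Yeast A-beta toxicity model in growth medium with pinned compounds, 48 h at 30 C; growth read as absorbance at 600 nm. Normalized to FeCl3/clioquinol equimolar mix (positive) and DMSO (negative).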
* = called active by the depositor; i = inactive; ? = inconclusive; . = no result shown; [ ] = dose if it differs, or a comment. Unless noted, calls come from the whole dose curve; as a rule, active = well fitted curve in the direction sought with a large enough effect; inconclusive = small, poorly fitted or top-dose-only effect, or another doubt; inactive = no such curve, though single readings can be large; an effect the other way counts as inactive or inconclusive. Potency is the fitted concentration of half-maximal effect.

SMILES | TDP43 rescue | aSyn yeast inh | uPA generation | Chronic BCR inh | FUS yeast rescue | Abeta yeast res
COc1cccc2c(Cl)c(CC=C(Cl)Cl)c(C)nc12 | 11µM* | -18% | -1% | 8% | i | i
CCCCCCCCCc1conc1C(=O)CP(=O)(OC)OC | 35µM* | -4% | . | . | i | i
O=C(NNC(=O)c1ccccn1)c1ccc(OC(F)F)cc1 | 32µM* | ? | -11% | -16% | i | i
Brc1cccc(-c2nnc(SCc3ccon3)n2-c2ccccc2)c1 | 18µM* | 14% | 6% | -1% | i | i
O=C(Nc1ccccc1)c1cc(C2CCCN(C(=O)c3cccs3)C2)on1 (stereo unspecified) | ? | 2% | . | . | i | i
CCCC(=O)Nc1ccccc1-c1nnn(CC(=O)Nc2ccc(OC)cc2)n1 | 13% | -2% | 9% | -1% | i | i
Nc1c2c(=O)oc(-c3ccccc3)cc2nn1-c1ccccc1 | 14µM* | 25% | -4% | -26% | i | i
COc1cccc(NC(=S)NC(Cc2ccccc2)c2ccccc2)c1 (stereo unspecified) | 11µM* | 27% | . | . | i | ?
CCC(C)[C@H](NC(=O)OC(C)(C)C)C(=O)N/N=C/C1=Cc2ccccc2OC1 (stereo partly specified) | -19% | 0% | . | 9% | 28µM* | i
COCc1cc(C)nc2sc(C(=O)N3CCCC3)c(N)c12 | -3% | -3% | . | ? | i | i
COc1ccc(NC(=O)c2cc(-c3cc(F)ccc3OC)n[nH]2)c(C)c1 | 22µM* | -2% | . | . | i | i
CCCCCCC(=O)Nc1ccc(C(=O)N/N=C/c2cccnc2)cc1 | -6% | -1% | -5% | 0% | 28µM* | i
COc1ccccc1NC(=O)Nc1nc(CC(=O)NCc2ccccn2)cs1 | -9% | -3% | 7% | ? | i | i
CN(C)S(=O)(=O)Oc1ccsc1C(=O)Nc1cccc(Cl)c1 | 13µM* | -9% | -3% | 7% | i | i
COc1ccc(OC)c(C2C(C(=O)c3ccc(C)o3)=C(O)C(=O)N2c2cc(C)on2)c1 (stereo unspecified) | -9% | 0% | -7% | 2% | 32µM* | i
CC(=O)c1ccc(N2CCN(C(=O)CCC(=O)c3cccs3)CC2)cc1 | 1% | 2% | 2% | -1% | i | i
O=C(COC(=O)C1CCN(c2ccc(C(F)(F)F)cn2)CC1)NCc1cccc(Cl)c1 | ? | -19% | 3% | 2% | i | i
Clc1ccc(OCc2nn3c(-c4ccco4)nnc3s2)cc1 | 18µM* | -3% | 1% | ? | i | i
COc1ccc(CC(=O)Nc2ccc(F)c(S(=O)(=O)N3CCOCC3)c2)cc1 | 5% | 0% | 0% | . | i | i
C[C@H](CO)N1C[C@H](C)[C@@H](CN(C)S(=O)(=O)c2cccs2)Oc2c(NC(=O)NC3CCCCC3)cccc2C1=O | 5% | -2% | 11% | 0% | 14µM* | i
Cc1ccc(C(=O)O)cc1-n1c(C)ccc1-c1ccccc1 | 4% | . | . | . | i | i
Cc1c(CNC(=O)c2cnn3c2NC(c2ccc(Br)cc2)CC3C(F)(F)F)cnn1C (stereo unspecified) | -5% | 4% | 16% | -9% | i | i
Cc1ccc(OCC(=O)Nc2cc(-c3cccc(C)c3)nn2-c2ccccc2)cc1 | 16% | . | . | . | i | i
COc1ccc(C(CCN2CCCC2)c2c(OC)cc(OC)c3c(-c4ccccc4)cc(=O)oc23)cc1 (stereo unspecified) | 7% | 3% | -11% | -6% | i | i
Cc1ccc(NC(=O)CSc2nnc3ccccn23)cc1 | -8% | -4% | 10% | 2% | i | i
SMILES | TDP43 rescue | aSyn yeast inh | uPA generation | Chronic BCR inh | FUS yeast rescue | Abeta yeast res
NNC(=O)c1ccc(COc2ccc3c(c2)CCC3)cc1 | 18% | -20% | -4% | -11% | ? | i
N#CC(C#N)=Cc1cccn1-c1ccc(C(=O)O)cc1 | 7%[9.22 µM] | 1% | 0% | -7% | i | i
COc1cccc(C(O)c2nc(-c3cc4ccccc4o3)cs2)c1 (stereo unspecified) | 20µM* | ? | . | . | i | i
CCN(CC)c1ccc2c(Cl)c(Br)c(=O)oc2c1 | 20µM* | 18% | -12% | ? | i | i
O=C(Nc1nnc(-c2cccs2)o1)c1cccc(Oc2ccccc2)c1 | 4µM* | ? | ? | ? | i | i
NC(=S)N/N=C/c1ccc(-c2cc(Cl)c(Cl)cc2Cl)o1 | 4% | 23% | -6% | ? | i | 13µM*
CCN(CC)c1ccc(/C=N/NC(=O)c2nnn(-c3nonc3N)c2C(C)C)c(O)c1 | ? | 14µM* | -1% | 4% | ? | 14µM*
COc1ccc(OC)c(/C=C/C(=O)N2CCCc3ccccc32)c1 | ? | 12% | 5% | ? | i | i
O=C(NCCNc1ccc([N+](=O)[O-])cc1C(F)(F)F)c1cccc(F)c1 | ? | -4% | -10% | -2% | . | ?
Cc1oc(-c2ccc(Cl)cc2)nc1CS(=O)CC(=O)N1CCN(c2cccc(C(F)(F)F)c2)CC1 (stereo unspecified) | 7% | . | . | 7% | i | i
COc1ccc(OCc2nnc(SCc3ccc(C(=O)O)cc3)o2)cc1 | 2% | 1% | 3% | 7% | i | i
COCCNC(=S)N/N=C(\C)c1ccc(OC)cc1 | ? | -1% | 1% | ? | i | ?
Cc1ccc(Cl)cc1N1CCN(c2ncnc3c2nc2n3CCCCC2)CC1 | 25µM* | . | . | . | i | i
CCn1c(O)c(N=NC(=O)CNC(=O)c2ccco2)c2ccccc21 | -3% | -15% | ? | ? | i | i
Cc1nn(-c2ccccc2)c2sc(C(=O)O)cc12 | ? | -22% | 1% | 7% | i | i
CC(=O)Nc1ccc(NC(=O)Nc2ccc(C)c(C)c2)cc1 | 4% | 0% | -2% | -2% | i | i
CC(C)(C)C(=O)O/N=C(\N)c1c(Cl)cccc1Cl | 13µM* | 3% | -12% | ? | i | i
CCCn1nc(NC(=O)C2CCCO2)c2cc3ccc(C)cc3nc21 (stereo unspecified) | 2% | -3% | 1% | 16% | i | i
CC(Sc1nc2ccccc2s1)C(=O)Nc1nnc(C(C)C)s1 (stereo unspecified) | 25µM* | 7% | -3% | -5% | i | i
Cc1oc2ncnc(N3CCCCC3)c2c1C(=O)N1CCN(c2cccc(C(F)(F)F)c2)CC1 | 22µM* | . | . | . | ? | i
COc1ccc2nc(N3CCC(C)CC3)c(C#N)cc2c1 | 35µM* | -1% | 3% | ? | i | i
Clc1cccc(CSc2ncn(-c3ccccc3)n2)c1 | 13µM* | 4% | 1% | ? | i | i

Screens (PubChem)
